Source: PubChem BioAssay (National Center for Advancing Translational Sciences (NCATS))
rTrxR1 inhibitor – inhibitors of rat thioredoxin reductase 1; recombinant rTrxR1, NADPH fluorescence consumption, selenite substrate; AID 588453; Potency, µM (doses to about 114 µM), actives largely listed as inhibitors; 390,000 compounds, 1% hits; O89049; note: nearly all actives have a fitted effect of over 65% in size
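Rat TrxR1 (90 nM in the dispensed reagent) was pre-reduced with 400 uM NADPH for 5 min at room temperature, then incubated with compound for 15 min. After 400 uM selenite was added, NADPH fluorescence (Ex 340/Em 450 nm) was followed for 8 min.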
VDR inhibitor – blocks the human vitamin D receptor. VDR-SRC2-3 peptide fluorescence polarization, 2 h. Potency, µM, actives largely listed as inhibitors. AID 504847. 400,000 compounds, 0.93% hits
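Two reagent solutions held at 4 deg C in the dark were dispensed, compounds pinned at 23 nl, and the mixture incubated 2 h at room temperature. Read-out: fluorescence polarization of VDR–SRC2-3 peptide binding.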
Vif-APOBEC3F blk – Vif-A3F binding inhibition; HeLa A3F-eYFP + Vif (tagged APOBEC3F with the HIV-1 protein that degrades it), YFP fluorescence increase; Potency, µM (doses to about 46.1 µM); 390,000 compounds, 0.2% hits; AID 602313; note: nearly all actives have a fitted effect of over 65% in size
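HeLa cells stably expressing Vif plus C-terminally eYFP-tagged A3F were seeded, incubated overnight at 37 deg C, dosed with compound, incubated overnight again at 37 deg C. Yellow fluorescence (Ex 488/Em 500-530) reported blocked Vif-mediated A3F-eYFP degradation.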
Vif-A3G inh – inhibitors of Vif-APOBEC3G interaction; Q9HC16; AID 602310; 410,000 compounds, 0.076% hits; Potency, µM (doses to about 46.1 µM), usual class: inhibitors; HeLa A3G-eYFP + Vif (tagged APOBEC3G with the HIV-1 protein that degrades it), YFP fluorescence, overnight; note: nearly all actives have a fitted effect of over 60% in size
Target sequence (Q9HC16 whole entry, looked up): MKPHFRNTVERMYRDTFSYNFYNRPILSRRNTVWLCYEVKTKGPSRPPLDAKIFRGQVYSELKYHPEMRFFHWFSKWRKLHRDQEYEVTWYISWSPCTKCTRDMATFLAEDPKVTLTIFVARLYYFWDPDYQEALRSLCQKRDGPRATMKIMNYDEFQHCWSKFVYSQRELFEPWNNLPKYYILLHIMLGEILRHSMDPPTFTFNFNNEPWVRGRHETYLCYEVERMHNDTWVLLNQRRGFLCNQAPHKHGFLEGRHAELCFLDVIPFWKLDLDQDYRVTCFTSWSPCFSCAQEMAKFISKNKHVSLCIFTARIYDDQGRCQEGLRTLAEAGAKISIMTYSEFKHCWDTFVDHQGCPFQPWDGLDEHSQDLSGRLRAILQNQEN
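Read-out is eYFP fluorescence (Ex 488/Em 500-530) from Vif-expressing HeLa A3G-eYFP cells; more signal means A3G escaped Vif-mediated degradation. Cells plated overnight, compound pinned in, incubated overnight at 37 deg C.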
TrxR1 substrate – is turned over as a substrate by rat TrxR1; purified TrxR1 substrate turnover, NADPH consumption readout; Potency, µM (titrated, usually from 114 µM); 390,000 compounds, 0.01% hits; note: nearly all actives have a fitted effect of over 50% in size
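Rat TrxR1, dispensed at 90 nM, was prereduced with 400 uM NADPH (final) for 5 min at ~22 deg C, then incubated with compound 15 min before 400 uM selenite. A first-read NADPH fluorescence drop versus no-compound background flagged substrates.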
A number is an active result; . = inactive; ? = inconclusive; / = no result shown; ! = a repeat was not active; [ ] = another dose, or the depositor's remark. Compounds with a hit are over-represented: about 1.8% of the library has one in this group of screens. Calls come from the whole dose curve; as a rule, active = well fitted curve in the direction sought with a large enough effect; inconclusive = small, poorly fitted or top-dose-only effect, or another doubt; inactive = no such curve, though single readings can be large; an effect the other way counts as inactive or inconclusive.

SMILES	rTrxR1 inhibitor	VDR inhibitor	Vif-APOBEC3F blk	Vif-A3G inh	TrxR1 substrate
Cc1ncc(CO)c(/C=N/NC(=S)Nc2ccc(Cl)c(Cl)c2)c1O	?	?	.	.	.
CCCN1CCc2c(sc(NC(=O)c3ccc(S(=O)(=O)N(C)c4ccccc4)cc3)c2C(=O)NC)C1	.	.	?	22µM	.
O=CNc1ccc(/C=C/c2ccnc3ccccc23)cc1	.	/	/	.	.
COc1cc(C2CC(=O)N(Cc3ccc(F)cc3)c3ccccc3S2)cc(OC)c1OC (centres undefined)	.	.	.	.	.
Cc1ccc(CSc2nnc(-c3ccc(NC(=O)CCc4ccccc4)cc3)n2C)cc1	.	/	/	.	.
CC(C)(C)c1ccc(-n2nc(C(N)=O)c(O)cc2=O)cc1	.	?	.	.	.
COc1ccc(CCC(=O)NO)cc1	.	/	/	.	.
NS(=O)(=O)Nc1c(Br)cc(Br)c2cccnc12	28.2µM	?	/	.	.[0.457 µM]
Cc1ccc(S(=O)(=O)/C=C\C#N)cc1	/	2.82µM	/	/	/
NS(=O)(=O)c1cccc(NC(=S)NC(=O)C23CC4CC(CC(C4)C2)C3)c1	40µM	.	.	.	.
CCOC(=O)c1c(NC(=O)CSc2cn(CCNC(=O)c3ccc(OC)c(OC)c3)c3ccccc23)sc2c1CCCC2	.	.	.	.	.
COc1ccc(C(=O)NC(=S)SCC(=O)O)cc1	.	.	.	.	.
O=C(CSc1nnc(-c2ccco2)n1Cc1ccccc1)c1ccccc1	.	.	.	.	.
CN(C)c1ccc(/C=C/c2ccnc3ccccc23)cc1O	.	/	/	11µM	.
CCOc1ccc(OCC)c(Nc2cc(C)nc3nc(-c4ccco4)nn23)c1	.	.	.	.	.
O=c1cc(-c2ccc(O)cc2)oc2c1ccc1ccccc12	.	.	?	.	.
CC1CN(N=Cc2ccc([N+](=O)[O-])o2)C(=N)O1 (centres undefined)	35µM	.	.	.	.
CCCCc1nc(NCCNC(=O)c2ccco2)c(C#N)c2c1CSC(C)(C)C2	50.1µM	?	.	.	.
CC(=O)OCC1=C(C(=O)O)N2C(=O)C(NC(=O)c3ccc(COc4cccc(Cl)c4Cl)o3)C2SC1 (centres undefined)	.	25µM	.	.	.[11.4 µM]
Cc1cccc(C)c1NC(=S)NC(C)CCc1ccccc1 (centres undefined)	.	.	7.1µM	.	.
C/C=C1\COC(C(=O)NCCN2CCCC2)(C(F)(F)F)C=C1C=C1CCCCC1 (centres undefined)	.	.	.	.	.
COc1cc(N(C)C)c(OC)cc1C=O	.	/	/	.	.
Cc1ccc(N2C(=O)C(Cl)=C(Nc3c(C)n(C)n(-c4ccccc4)c3=O)C2=O)cc1	17.8µM	.	.	.	.
Nc1nc(SCc2ccc(Cl)cc2Cl)nc2nc3c(cc12)CCCC3	.	.	22µM	?	.
COc1ccc2[nH]c(C)c(C(=O)CN3CCN(C(=O)c4ccco4)CC3)c2c1	28µM	.	.	.	.
SMILES	rTrxR1 inhibitor	VDR inhibitor	Vif-APOBEC3F blk	Vif-A3G inh	TrxR1 substrate
Cc1ccc(O)c(NC(=O)c2cc(-c3ccccc3O)no2)c1	.	.	11.2µM	?	.
CCOc1cccc2oc(-c3ccccc3Cl)cc(=O)c12	/	.	/	/	/
Cc1cccc(OCC(=O)Nc2cc(-c3nc4cc(Cl)ccc4o3)ccc2C)c1	.	/	/	.	.
NC(=O)/C(=N\OC(=O)c1ccco1)c1nc(-c2ccc(Br)cc2)cs1	7.08µM	.	.	.	.
CC1(C)Cc2c(C#N)c(N3CCN(C(=O)c4ccccc4Cl)CC3)nc(-c3ccco3)c2CS1	12.6µM	.	.	.	.
COc1ccccc1N1C(=O)CC(N(O)c2ccccc2)C1=O (centres undefined)	.	.	.	.	.
CCOC(=O)Nc1ccc2c(c1)N(C(=O)CCN1CCOCC1)c1ccccc1S2=O (centres undefined)	31.6µM	?	.	.	.
COc1ccc(OC)c(S(=O)(=O)NCC(c2cccs2)S(=O)(=O)c2ccc(F)cc2)c1 (centres undefined)	3.16µM	.	.	.	.
Cc1cc(C(=O)Nc2ccc(Nc3ccccc3)cc2)ccc1[N+](=O)[O-]	.	25.1µM	.	.	.
c1ccc2c(c1)sc[n+]2CCC1CCCCC1	.	/	/	.	.
